# From PubChem BioAssay
# Where “and” joins values, the source holds several entries; their conditions need not be identical. Identical values can stand only once. Calls of active or inactive are those of the source.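 The calls were made as follows, unless noted: active = compounds whose cell count with miR-34 switched on is under 0.7 times the count with it off; inactive = the rest.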
# Assays:
# [1] = compounds altering viability of human ES cells (AID 493140; call rule not given here;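 also: cells exposed to compounds for four days before counting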); conditions: human embryonic stem cell survival screen; stronger effect = higher value
# [2] = P. berghei load reduction in hepatocytes – cell-based, HepG2, luciferase luminescence, HepG2 viability, primary screen (AID 624349; in the data active = parasite load remaining mostly below about 12%, no sharp cut-off; inactive = mostly above about 10%;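 also: 100% = mean of DMSO negative control wells on the same plate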); conditions: P. berghei liver stage in HepG2, luciferase luminescence, concentration not given here; parasite load remaining: stronger effect = lower value; viability: measured here: HepG2 viability without parasites
# [3] = Wnt pathway potentiators raising nuclear beta-catenin – imaging, WNT3A-conditioned medium, mouse C2C12, NPC library, primary screen (AID 1117326; in the data active = nuclear beta-catenin stimulation mostly above about 4.2%, no sharp cut-off; inactive = mostly below about 10%); conditions: stronger effect = higher value
# [4] = stimulators of insulin release from INS-1E, primary screen, cell-based, 5 mM glucose, NPC library (AID 1117329;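 active = compound raises insulin release from rat beta cells at 5 mM glucose, no numeric limit stated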); conditions: rat INS-1E insulin secretion, at 10 µM, stronger effect = higher value
# [5] = growth inhibition of GSK3B-pretreated HCT116 cells – cell-based, CellTiter-Glo, 0.2 to 20 µM (AID 1117336;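 active = compounds lowering colon cancer cell viability after pretreatment blocking the GSK3B kinase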); conditions: HCT116 viability after GSK3B inhibitor, at 20 µM, stronger effect = higher value
# [6] = inhibition of endothelial tube formation, primary screen, imaging, VEGF stimulated, CD31 staining, tube area, NPC library (AID 1117340;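 active = compound that reduces growth-factor-driven endothelial tube area in a mixed cell culture, no cutoff stated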); conditions: VEGF-stimulated ADSC/ECFC co-culture, at 10 µM, stronger effect = higher value
# [7] = GLP1 release stimulators, primary, NCI-H716, NPC library (AID 1117341;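 active = compound raises GLP1 secretion from the human gut endocrine cells, with no numeric limit stated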); conditions: NCI-H716 cells, at 10 µM, stronger effect = higher value
# [8] = HCT116 colon cancer cell growth inhibition, primary screen, CellTiter-Glo luminescence, NPC library (AID 1117342;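 active = compounds that lower survival of HCT116 colon cancer cells in the luminescence readout, no numeric limit stated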); conditions: at 20 µM (top of the series)
# [9] = reduced SW480 viability measured with CellTiter-Glo, NPC library, primary (AID 1117343;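 active = compounds that lower viability of the colon cancer cells in the luminescence readout, with no numeric limit stated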); conditions: CellTiter-Glo luminescence; at 20 µM (top of the series) unless noted
# [10] = NPC library primary testing for decreased DLD-1 cell viability via CellTiter-Glo (AID 1117346;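 active = compounds that lower survival of DLD-1 colon cancer cells in the luminescence readout, no cutoff given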); conditions: DLD-1 viability, CellTiter-Glo luminescence; at 20 µM (top of the series)
# [11] = EMT-state selective cytotoxicity in co-culture – imaging, PC-3E GFP, TEM4-18 mCherry, primary screen (AID 1345086;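 active = compounds killing one labelled cell type while sparing the other, by normalised counts and ratio limits, not self-fluorescent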;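 as to all read-outs here: cells exposed to compound for 72 h before imaging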;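 as to red/green cell ratio (normalised): normalised mesenchymal count divided by normalised epithelial count so high means epithelial killing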); conditions: PC-3E GFP / TEM4-18 mCherry co-culture, imaging cell counts, at 1 µM; for red/green cell ratio (normalised): actives lie on both sides, counts scaled to control wells, 1 = unselective
# [12] = viability loss with induced miR-34 in A549 – imaging, A549 dox-inducible miR-34, nuclei and caspase counts, primary screen (AID 1347080); conditions: A549 miR-34 inducible, Hoechst nuclei count, 48 h
# [13] = MELAS cybrid and Rieske KO viability enhancers – cell-based, MELAS cybrids, Rieske KO mouse fibroblasts, CellTiter-Glo, primary screen (AID 1508586;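 active = mean z-score across replicates of 1.96 or higher in either the MELAS or the Rieske mutant cell line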;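 also: z relative to plate mean and SD of compound and empty wells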); conditions: low glucose
# [14] = biological target: NAD(+) hydrolase SARM1 (Homo sapiens) (UniProt Q6SZW1); assay: blocking NAD cleavage by SARM1 SAM-TIR – cell lysate, NAD-Glo luminescence (AID 1508614;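 active = compound whose remaining NAD level is above about 45 nM, limit read from the data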;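 also: higher remaining NAD means stronger inhibition of SARM1 NADase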); conditions: SAM-TIR HEK293T lysate NADase, at 1 µM, stronger effect = higher value
# Chain of NAD(+) hydrolase SARM1 (Homo sapiens) (Q6SZW1 whole entry, looked up): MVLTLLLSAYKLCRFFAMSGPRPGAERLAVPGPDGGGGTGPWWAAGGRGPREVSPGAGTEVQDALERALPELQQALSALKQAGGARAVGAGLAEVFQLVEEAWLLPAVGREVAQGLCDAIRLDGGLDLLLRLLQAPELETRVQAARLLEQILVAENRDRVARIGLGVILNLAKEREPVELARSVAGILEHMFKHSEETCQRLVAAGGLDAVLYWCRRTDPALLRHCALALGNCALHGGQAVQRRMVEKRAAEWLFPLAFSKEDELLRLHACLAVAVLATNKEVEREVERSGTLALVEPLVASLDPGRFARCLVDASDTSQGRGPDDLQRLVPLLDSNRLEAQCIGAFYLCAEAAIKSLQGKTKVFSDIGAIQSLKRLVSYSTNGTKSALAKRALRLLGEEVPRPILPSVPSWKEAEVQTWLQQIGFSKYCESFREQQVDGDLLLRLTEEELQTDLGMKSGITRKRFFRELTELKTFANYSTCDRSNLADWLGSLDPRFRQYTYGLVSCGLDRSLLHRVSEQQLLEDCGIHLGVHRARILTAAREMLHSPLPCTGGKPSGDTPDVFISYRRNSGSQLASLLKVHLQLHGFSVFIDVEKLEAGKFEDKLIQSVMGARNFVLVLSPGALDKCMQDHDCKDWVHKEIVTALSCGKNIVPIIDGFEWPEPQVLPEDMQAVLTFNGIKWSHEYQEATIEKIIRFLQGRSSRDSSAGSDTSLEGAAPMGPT
# [15] = measured here: epithelial PC-3E GFP cell survival
# [16] = measured here: mesenchymal TEM4-18 mCherry cell survival
# [17] = stronger effect = lower value, cell number ratio, induced over uninduced
# [18] = measured here: relative caspase fold change +Dox/-Dox
# [19] = measured here: total cells with miR-34 induction, stronger effect = lower value
# [20] = measured here: total cells without miR-34 induction
# [21] = MELAS cybrid survival, CellTiter-Glo 48 h, stronger effect = higher value
# [22] = Rieske KO mouse fibroblast survival, CellTiter-Glo 72 h
smiles,measurement,setting,value
Cc1ncc(CO)c(CO)c1O,survival,[1],7.67 (inactive)
same,parasite load remaining,[2],121% (inactive) and 68.6% (inactive) and 52.2% (inactive)
same,viability,[2],108% and 75.6% and 94.6%
same,nuclear beta-catenin stimulation,[3]; at 10 µM,0.1% (inactive)
same,nuclear beta-catenin stimulation,"[3]; stimulation, at 2 µM",0.9%
same,insulin secretion stimulation,[4],-1.8% (inactive)
same,viability decrease,[5],4.5% (inactive)
same,tube area decrease,[6],-14.1% (inactive)
same,GLP1 secretion stimulation,[7],3.1% (inactive)
same,inhibition of viability,[8],-18.3% (inactive)
same,viability decrease (inhibition),[9],23.7% (inactive)
same,viability decrease (inhibition),[10],3.95% (inactive)
same,red/green cell ratio (normalised),[11],0.91 (inactive)
same,normalised cell number,[11]; [15],1.07
same,normalised cell number,[11]; [16],0.97
same,fold change,[12]; [17],0.859 (inactive) and 0.971 (inactive) and 0.904 (inactive)
same,fold change,[12]; [18],1.28 and 0.606 and 6.28
same,cell count,[12]; [19],9040 and 7900 and 12400
same,cell count,[12]; [20],10500 and 8140 and 13700
same,z-score,[13]; [21],-0.22 (inactive) and 0.248 (inactive)
same,z-score,[13]; [22],-0.0864 and 0.109
same,remaining NAD,[14],10 nM (inactive)
O=C(O)c1cc(-c2ccccc2)nc2ccccc12,nuclear beta-catenin stimulation,[3]; at 10 µM,2.1% (inactive)
same,nuclear beta-catenin stimulation,"[3]; stimulation, at 2 µM",0.6%
same,insulin secretion stimulation,[4],-1.6% (inactive)
same,viability decrease,[5],5.55% (inactive)
same,tube area decrease,[6],1.3% (inactive)
same,GLP1 secretion stimulation,[7],4.2% (inactive)
same,inhibition of viability,[8],-8.1% (inactive)
same,viability decrease (inhibition),[9],27.9% (inactive)
same,viability decrease (inhibition),[10],8.8% (inactive)
same,red/green cell ratio (normalised),[11],0.87 (inactive)
same,normalised cell number,[11]; [15],0.9
same,normalised cell number,[11]; [16],0.78
same,fold change,[12]; [17],0.909 (inactive) and 0.965 (inactive)
same,fold change,[12]; [18],0.94 and 1.19
same,cell count,[12]; [19],8690 and 8580
same,cell count,[12]; [20],9560 and 8890
same,z-score,[13]; [21],-0.261 (inactive)
same,z-score,[13]; [22],-0.139
same,remaining NAD,[14],10 nM (inactive)
CN(C(=O)C(Cl)Cl)c1ccc(OC(=O)c2ccco2)cc1,survival,[1],6 (inactive)
same,parasite load remaining,[2],89.8% (inactive) and 59.5% (inactive)
same,viability,[2],98.9% and 106%
same,nuclear beta-catenin stimulation,[3]; at 10 µM,16.4% (inactive)
same,nuclear beta-catenin stimulation,"[3]; stimulation, at 2 µM",2.6%
same,insulin secretion stimulation,[4],0.3% (inactive)
same,viability decrease,[5],-11.8% (inactive)
same,tube area decrease,[6],13.6% (inactive)
same,GLP1 secretion stimulation,[7],0.9% (inactive)
same,inhibition of viability,[8],-9.5% (inactive)
same,viability decrease (inhibition),[9],4.3% (inactive)
same,viability decrease (inhibition),[10],-2.6% (inactive)
same,red/green cell ratio (normalised),[11],1.01 (inactive)
same,normalised cell number,[11]; [15],0.98
same,normalised cell number,[11]; [16],0.99
same,fold change,[12]; [17],0.855 (inactive) and 0.819 (inactive)
same,fold change,[12]; [18],1.35 and 4.27
same,cell count,[12]; [19],9270 and 10300
same,cell count,[12]; [20],10800 and 12500
same,z-score,[13]; [21],0.57 (inactive)
same,z-score,[13]; [22],-0.472
same,remaining NAD,[14],10 nM (inactive)
CC(=O)Nc1ncc([N+](=O)[O-])s1,nuclear beta-catenin stimulation,[3]; at 10 µM,-0.3% (inactive)
same,nuclear beta-catenin stimulation,"[3]; stimulation, at 2 µM",0.5%
same,insulin secretion stimulation,[4],-2.2% (inactive)
same,viability decrease,[5],4.2% (inactive)
same,tube area decrease,[6],5.9% (inactive)
same,GLP1 secretion stimulation,[7],-1.7% (inactive)
same,inhibition of viability,[8],12% (inactive)
same,viability decrease (inhibition),[9],9.6% (inactive)
same,viability decrease (inhibition),[10],13.5% (inactive)
same,red/green cell ratio (normalised),[11],1.12 (inactive)
same,normalised cell number,[11]; [15],0.93
same,normalised cell number,[11]; [16],1.04
same,fold change,[12]; [17],0.863 (inactive) and 0.891 (inactive)
same,fold change,[12]; [18],1.13 and 1.04
same,cell count,[12]; [19],8350 and 8950
same,cell count,[12]; [20],9670 and 10000
same,z-score,[13]; [21],-0.179 (inactive)
same,z-score,[13]; [22],-0.168
same,remaining NAD,[14],10 nM (inactive)
